# From PubChem
# This is a sample that favours compounds with a hit; in the whole collection about 3.5% have one here.
# Rv3671c inh: Rv3671c serine protease inhibitors, primary screen, biochemical, fluorescence polarization, M. tuberculosis H37Rv. P9WHR9. inhibition, % at 5.96 µM. 320,000 compounds, 0.048% hits; in the data active means inhibition above about 38%;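 further: extracellular domain of Rv3671c used as enzyme; 0% = enzyme with DMSO and 100% = no enzyme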
# FadD28 binding: inhibitors of FadD28 bisubstrate probe binding, primary screen, biochemical, fluorescence polarization, single point | AID 588549, 2011 | inhibition, % at 12.5 µM | 360,000 compounds, 0.22% hits; in the data active means inhibition above about 8.5%, passing the limit was not always enough
# FBA Mtb inh: Mtb FBA enzyme inhibitors, primary screen, biochemical, fluorescence, strain H37Rv. Fructose-bisphosphate aldolase (Mycobacterium tuberculosis (strain ATCC 25618 / H37Rv)), …. purified M. tuberculosis FBA, fluorescence read-out. inhibition, % at 1 µM. 360,000 compounds, 2.3% hits. AID 588726, 2011;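 further: 0% = vehicle and 100% = reference inhibitor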
# GDH-TPI counter-1: GDH-TPI coupling enzyme inhibitors, primary screen, artefact control for M. tuberculosis FBA inhibitor project, biochemical, absorbance, full deck; GDH-TPI coupled enzyme counterscreen, NADH absorbance; inhibition, % at 4.8 µM; 360,000 compounds, 1.2% hits; in the data active means inhibition above about 30%;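 further: 0% = DMSO wells and 100% = wells lacking the enzyme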
# Mtb hypoxia inh: PubChem AID 1159583. M. tuberculosis hypoxia-regulated fluorescent reporter, fluorescence. fluorescence inhibition, % (test concentration not listed). 300,000 compounds, 0.1% hits; in the data active means fluorescence inhibition mostly above about 23%, no sharp cut-off; inactive means mostly below about 17%
# Mtb UGM inh: M. tuberculosis UGM enzyme inhibitors, primary screen, biochemical, fluorescence polarization, single point; purified UGM, fluorescence polarization probe displacement; inhibition, % at 10 µM; AID 504406, 2011; UDP-galactopyranose mutase (Mycobacterium tuberculosis (strain ATCC 25618 / H37Rv)), …; 320,000 compounds, 0.06% hits; in the data active means inhibition above about 10%, passing the limit was not always enough
# Target sequence (P9WIQ1 whole entry, looked up): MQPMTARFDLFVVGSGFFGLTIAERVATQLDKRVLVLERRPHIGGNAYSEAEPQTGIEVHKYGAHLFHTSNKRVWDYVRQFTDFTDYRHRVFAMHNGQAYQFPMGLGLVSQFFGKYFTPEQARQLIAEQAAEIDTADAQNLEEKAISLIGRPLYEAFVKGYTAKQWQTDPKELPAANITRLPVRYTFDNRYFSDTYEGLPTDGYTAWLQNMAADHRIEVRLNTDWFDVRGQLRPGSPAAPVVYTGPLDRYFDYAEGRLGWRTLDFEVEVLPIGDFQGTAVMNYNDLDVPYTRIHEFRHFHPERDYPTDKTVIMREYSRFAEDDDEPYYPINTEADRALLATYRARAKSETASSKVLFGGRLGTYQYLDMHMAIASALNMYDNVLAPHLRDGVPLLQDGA
# Mtb FBA confirm: M. tuberculosis aldolase blockers, biochemical, fluorescence, strain H37Rv, confirmation. inhibition, % at 1 µM. 5,600 compounds, 78% hits. shares compounds with FBA Mtb inh. AID 651616, 2012. purified M. tuberculosis FBA, fluorescence read-out;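 further: 0% = vehicle wells and 100% = reference inhibitor wells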
# GDH-TPI counter-2: GDH-TPI coupling enzyme inhibitors, artefact control for M. tuberculosis FBA inhibitor project, biochemical, fluorescence, high throughput | shares compounds with FBA Mtb inh | GDH-TPI coupled enzyme counterscreen | inhibition, % at 1 µM | 5,600 compounds, 81% hits | AID 652141, 2013; in the data active means inhibition above about 10%
# The depositor's hits bear a star; · = no result shown; + = active, no number; ! = repeats disagree. Unless noted, no stated cut-off is given here; in the data, active means inhibition above about 27%; inactive means the rest.
SMILES,Rv3671c inh,FadD28 binding,FBA Mtb inh,GDH-TPI counter-1,Mtb hypoxia inh,Mtb UGM inh,Mtb FBA confirm,GDH-TPI counter-2
CC1CN(C(=NS(=O)(=O)c2ccccc2)c2ccccc2)CC(C)O1 (centres undefined),·,·,·,·,5,·,·,·
CCC(CO)Nc1ccn2nc(-c3cccc(Cl)c3)cc2n1 (centres undefined),·,-3,31*,7,·,·,28*,21*
CC1CN(C(C)CO)C(=O)Cc2cc(NC(=O)Nc3ccccc3)ccc2OC1CN(C)C(=O)Nc1ccc2c(c1)OCO2 (centres undefined),·,·,·,·,-7,·,·,·
COc1ccccc1-c1ccc(/C=N/O)o1,3,-3,4,27,·,-2,·,·
CN(C)CCNc1oc(-c2cccc(Cl)c2)nc1C#N,-7,-2,57*,1,6,-1,20,11*
CC(SCc1nc2sc3c(c2c(=O)[nH]1)CCCC3)C(=O)Nc1ccccn1 (centres undefined),-3,-1,37*,6,6,0,127*,92*
COc1ccc(/C=C/C(=O)NC(=S)NNC(=O)c2cccs2)cc1OC,13,-3,2,21,-1,-2,·,·
O=C(Nc1ccccc1)ON=Cc1ccc(F)cc1,·,·,·,·,8,·,·,·
Cc1ccc(C(=O)CC(c2cccs2)S(=O)(=O)c2ccc(C)cc2)cc1 (centres undefined),-7,-3,102*,2,·,1,61*,29*
Cc1ccc(C(=O)Nn2c(N)c(S(=O)(=O)c3ccc(C)cc3)c3nc4ccccc4nc32)cc1,-24,1,65*,35*,-2,1,76*,52*
CCCn1nc2cc(C(=O)NCc3ccc(OC(F)(F)F)cc3)ccc2c1OCC,1,-1,37*,1,-8,0,102*,81*
CS(=O)(=O)Nc1ccccc1C(=O)O,-2,0,28*,9,4,3,117*,104*
Cc1ccccc1CC(=O)Nc1ccc2c(c1)c(=O)n(C)n2-c1cccs1,·,-2,1,0,·,·,·,·
Cc1cc(=O)oc2cc(NC(=O)c3cc(F)ccc3F)ccc12,1,0,7,13,0,-1,·,·
O=C(NN=Cc1cc(Br)cc(Br)c1O)c1cccc(N2CCCC2=O)c1,·,·,·,·,11,·,·,·
CCOc1ccc(Nc2oc(-c3cccc(Cl)c3)nc2C#N)cc1,3,0,0,10,1,-2,·,·
CC1NC(=O)c2cc([N+](=O)[O-])cc(F)c2NCCCC(C(N)=O)NC(=O)C(CC(N)=O)NC1=O (centres undefined),·,·,·,·,8,·,·,·
O=C(NN=Cc1sc(=O)n(-c2ccccc2)c1Cl)c1ccccc1,·,·,·,·,-7,·,·,·
CNC(=S)N1CCN(c2c(F)cc3c(=O)c(C(=O)O)cn(C4CC4)c3c2OC)CC1C (centres undefined),-4,-3,14,9,·,-2,·,·
CCc1nn2cc(-c3ccccc3)nc2s1,8,1,-4,4,3,1,·,·
CC1(C)CC(=O)c2cc(OCC(=O)N3CCOCC3)ccc2O1,6,1,48*,15,0,-3,+,+
CN1OC[C@@H]2C(=O)N3CCc4c([nH]c5ccccc45)[C@@H]3C[C@@H]21,·,0,38*,-8,·,·,+,192*
CC12CCC(C(=O)N(CSC(=S)NN=Cc3ccccc3)C1=O)C2(C)C (centres undefined),·,·,·,·,10,·,·,·
O=c1c(-c2ccccc2)c(O)c2ccccc2n1-c1ccccc1,-2,0,32*,19,15,2,87*,73*
Cc1ccc(-c2cc(-c3ccccc3)cc(-c3ccccc3)[n+]2-c2ccccc2C(=O)O)cc1,-1,-3,54*,16,21,-1,10,3
SMILES,Rv3671c inh,FadD28 binding,FBA Mtb inh,GDH-TPI counter-1,Mtb hypoxia inh,Mtb UGM inh,Mtb FBA confirm,GDH-TPI counter-2
COc1cc(C=NNC(=O)c2cccc(NC(=O)c3ccccc3Cl)c2)ccc1O,·,·,·,·,11,·,·,·
COCCCn1c(N)c(C(=O)NCCC(C)C)c2nc3ccccc3nc21,-4,0,34*,2,5,-1,74*,62*
Cc1cc(OCC(=O)NC2CC2)c2c(C)cc(=O)oc2c1,-9,-3,80*,4,9,2,51*,38*
CS(=O)(=O)NN1C(=O)c2ccccc2NC1c1cccc(O)c1 (centres undefined),-5,-1,41*,8,-8,0,112*,81*
CCCN1CCN(C(=O)Cn2nc(C)n3c(cc4c(OC)cccc43)c2=O)CC1,·,-4,86*,-3,·,·,169*,113*
Cc1ccc(CN2CC(C(=O)Nc3ccc4c(C)cc(=O)oc4c3)CC2=O)cc1 (centres undefined),-5,0,89*,16,2,3,96*,74*
COC(=O)c1ccc(/C=C/c2ccc3cccc(OC)c3n2)cc1,-22,-2,60*,37*,8,3,+,+
Cc1cccc(C2=NN(c3ccccc3)[C@@H](C(=O)N3CCOC3=O)[C@@H]2c2ccc(F)cc2)c1,·,1,21,0,-2,·,·,·
CC1CCCCC1=NNc1ccc(S(N)(=O)=O)cc1[N+](=O)[O-] (centres undefined),·,·,·,·,1,·,·,·
CCCCCCCNC(=O)COc1ccc2c(c1)C(=O)CC(C)(C)O2,0,-2,43*,2,7,5,56*,56*
Cc1ccc2nc(-c3ccc(NC(=O)CSc4nc(N)cc(=O)[nH]4)cc3)sc2c1,-70,-6,37*,24,11,1,73*,42*
O=c1oc(Nc2cccc(F)c2)nc2ccccc12,3,-2,36*,-2,12,-2,96*,79*
COc1ccc(S(=O)(=O)Nc2cccc3c2OC(CN(C)S(=O)(=O)c2ccccc2)C(C)CN(C(C)CO)C3=O)cc1 (centres undefined),·,·,·,·,4,·,·,·
CCN(C(=O)COC(=O)c1ccco1)c1c(N)n(Cc2ccccc2)c(=O)[nH]c1=O,-6,3,-1,-6,3,-1,·,·
O=c1[nH]c2cc3c(cc2cc1CN(CCCO)C(=S)NCc1ccco1)OCO3,2,0,18,25,0,2,·,·
CC1Oc2ccccc2C=C1C=NNC(=O)c1cccnc1 (centres undefined),·,·,·,·,-4,·,·,·
COCCNC(=O)C1(C)Cc2c(-c3ccc(N(C)C)cc3)ccnc2O1 (centres undefined),·,-2,32*,15,·,·,128*,104*
O=C(CNC(=O)c1ccccc1)N/N=C/c1cccs1,-6,-2,-2,-1,·,-2,·,·
